Laboratory results reported in PubChem BioAssay (NCATS).
Results filed as inconclusive are left out. Where a call stands in place of a potency, no number is given. The source made the active and inactive calls. Unless noted, the call rests on the fitted dose curve; in most records, active means well fitted curve in the direction sought with a large enough effect; inconclusive means small, poorly fitted or top-dose-only effect, or another doubt; inactive means no such curve, though single readings can be large; an effect the other way counts as inactive or inconclusive.

Assays:
[1] = target: Pyruvate kinase PKM (Homo sapiens) (UniProt P14618); test: qHTS Assay for Activators of Human Muscle Pyruvate Kinase (AID 954; active means well fitted curve in the direction sought with a large enough effect, not every such curve was filed as active)
Method in brief: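 ATP production by PKM2 detected via luciferase luminescence after 1 h room-temperature reaction (0.1 nM enzyme, PEP at Km 0.5 mM, ADP 0.1 mM, pH 7.2 imidazole buffer). Inhibition scaled to no-enzyme control; activation referenced to 0.3 nM enzyme wells.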

[2] = MultiTox-Fluor Cytotoxicity Assay - LYMP1-001 - Live Cells (AID 947)
[3] = Cell Viability - LYMP1-002 - Assay at 16 hr (AID 948)
From the text: NIH Chemical Genomics Center [NCGC]
NIH Molecular Libraries Screening Centers Network [MLSCN]
National Institutes of Environmental Health Sciences [NIEHS]
National Toxicology Program [NTP]
We have developed a 1536-well cell-based assay for quantitative high throughput screening (qHTS) against a number of cell lines to determine in vitro cytotoxicity of small molecules. This particular assay uses a human lymphoblastoid cell line (LYMP1-002) purchased from Coriell Institute for Medical Research.
NCGC Assay Protocol Summary:
The CellTiter-Glo luminescent cell viability assay (Promega) is a homogeneous method to measure the number of viable cells in culture. The end point readout of this assay is based on quantitation of intracellular ATP, an indicator of metabolic activity, using the luciferase reaction. Luciferase catalyzes the oxidation of beetle Luciferin to oxyluciferin and light in the presence of ATP. The luminescent signal is proportional to amount of ATP present.
Using the CellTiter-Glo luminescent cell viability assay, the amount of cellular ATP was measured in the lymphoblastoid cell line with complete culture medium following compound treatment for 16 hours. The assay was performed in opaque white Kalypsys 1536-well plates. In the screen, tetraoctylammonium bromide was used as positive control. Library compounds were measured for their ability to cause acute toxicity in the cell line, as reflected by a decrease in intracellular ATP levels, in a concentration-dependent manner. […] AC50 values were determined from concentration-response data modeled with the standard Hill equation.
qHTS protocol for CellTiter Glo lymphoblastoid cellular assay
[Step] [Parameter] [Value] [Description]
1. Reagent; 5 uL; 2500 lymphoblastoid cells/well
2. Time; 5 hr; 37 C incubation
4. Controls; 23 nL; Tetraoctylammonium bromide 6.4pM to 92 uM
5. Time; 16 hr; 37 C incubation
6. Reagent; 5 uL; CellTiter Glo reagent
7. Time; 30 min; Room Temperature
8. Detection; Luminescence; Viewlux plate reader
Keywords: cell viability, cytotoxicity, lymphoblastoid cell line, luminescence, NTPHTS, NTPHTS_NCGC, NIEHS, DSSTox, MLSMR, MLSCN, NIH Roadmap, qHTS, NCGC

[4] = MultiTox-Fluor Cytotoxicity Assay - LYMP1-002 - Live Cells (AID 955)
Method in brief: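 LYMP1-002 lymphoblastoid cells; 2500 cells/well; 16 hr compound exposure, 37 C; MultiTox-Fluor reagent 60 min RT; live-cell fluorescence Ex/Em=405/510; qHTS concentration-response, Hill-equation AC50; tetraoctylammonium bromide positive control.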

[5] = MultiTox-Fluor Cytotoxicity Assay - LYMP1-002 - Dead Cells (AID 960); further: nearly all actives have a fitted effect of over 60% in size
Method in brief: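 Readout: fluorescence at 485/520 from cell-impermeant bis-AAF-R110 cleaved by proteases leaking from damaged cells. LYMP1-002 lymphoblastoid line, 16 hr compound treatment at 37 C, concentration-response in qHTS format; Hill-equation AC50 values.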

[6] = MultiTox-Fluor Cytotoxicity Assay - LYMP1-003 - Dead Cells (AID 961); further: nearly all actives have a fitted effect of over 70% in size
Method in brief: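 Dead-cell protease release, detected as bis-AAF-R110 fluorescence at 485/520 nm, was measured in LYMP1-003 cells after 16 h compound treatment at 37 C. AC50 values came from Hill-modeled qHTS curves normalized to DMSO (0%) and 15 uM tetraoctylammonium bromide (100%).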

[7] = MultiTox-Fluor Cytotoxicity Assay - LYMP1-003 - Live Cells (AID 962);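 further: cells exposed to compound for 16 hours at 37 °C; cytotoxic hits lower the live-cell protease signal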
Method in brief: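 Readout: live-cell fluorescence (Ex/Em=405/510) from GF-AFC cleavage after 60 min MultiTox-Fluor reagent at room temperature. Lymphoblastoid LYMP1-003 cells, 16 hr compound treatment, 37 C. Concentration-response fitted to standard Hill equation for AC50.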

[8] = Cell Viability - LYMP1-003 - Assay at 24 hr (AID 963)
Method in brief: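 CellTiter-Glo luminescence (intracellular ATP) read after 24 hr, 37 C compound exposure of 2500 LYMP1-003 human lymphoblastoid cells/well in complete medium; qHTS concentration series; AC50 via standard Hill equation.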

[9] = Cell Viability - LYMP1-003 - Assay at 40 hr (AID 964); further: nearly all actives have a fitted effect of over 60% in size; further: potency means the concentration at half of the fitted maximal effect
Method in brief: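 LYMP1-003 lymphoblastoid cells, 2500/well; 5 hr preincubation, 40 hr compound exposure, 37 C; CellTiter-Glo 30 min RT; luminescence; Hill-fit AC50. Positive control tetraoctylammonium bromide.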

[10] = target: Pyruvate kinase (Leishmania mexicana) (UniProt Q27686); test: qHTS Validation Assay for Activators of Leishmania Mexicana Pyruvate Kinase (AID 959)
Method in brief: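 Eight-point qHTS titrations in triplicate, data normalized to DMSO neutral control. Reaction: 0.2 nM LmPYK E451W mutant, 0.5 mM PEP, 0.1 mM ADP, 7 mM MgCl2, pH 7.2, one hour at room temperature; luminescent ATP detection.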

Chain of Pyruvate kinase PKM (Homo sapiens) (P14618 whole entry, looked up): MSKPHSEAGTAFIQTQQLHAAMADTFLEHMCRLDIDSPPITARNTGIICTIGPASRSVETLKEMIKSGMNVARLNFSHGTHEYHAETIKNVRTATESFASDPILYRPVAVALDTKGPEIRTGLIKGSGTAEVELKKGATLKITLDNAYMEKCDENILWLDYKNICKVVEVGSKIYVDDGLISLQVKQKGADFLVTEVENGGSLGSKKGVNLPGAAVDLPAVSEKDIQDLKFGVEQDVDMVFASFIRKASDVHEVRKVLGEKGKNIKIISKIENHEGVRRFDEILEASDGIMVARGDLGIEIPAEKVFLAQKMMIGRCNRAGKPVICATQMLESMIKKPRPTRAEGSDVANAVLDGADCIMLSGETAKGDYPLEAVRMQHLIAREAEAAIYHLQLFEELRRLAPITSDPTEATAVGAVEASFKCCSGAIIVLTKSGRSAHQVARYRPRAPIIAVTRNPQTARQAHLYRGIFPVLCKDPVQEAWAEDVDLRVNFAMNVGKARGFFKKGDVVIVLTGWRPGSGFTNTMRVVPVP
Chain of Pyruvate kinase (Leishmania mexicana) (Q27686 2-499 E452W): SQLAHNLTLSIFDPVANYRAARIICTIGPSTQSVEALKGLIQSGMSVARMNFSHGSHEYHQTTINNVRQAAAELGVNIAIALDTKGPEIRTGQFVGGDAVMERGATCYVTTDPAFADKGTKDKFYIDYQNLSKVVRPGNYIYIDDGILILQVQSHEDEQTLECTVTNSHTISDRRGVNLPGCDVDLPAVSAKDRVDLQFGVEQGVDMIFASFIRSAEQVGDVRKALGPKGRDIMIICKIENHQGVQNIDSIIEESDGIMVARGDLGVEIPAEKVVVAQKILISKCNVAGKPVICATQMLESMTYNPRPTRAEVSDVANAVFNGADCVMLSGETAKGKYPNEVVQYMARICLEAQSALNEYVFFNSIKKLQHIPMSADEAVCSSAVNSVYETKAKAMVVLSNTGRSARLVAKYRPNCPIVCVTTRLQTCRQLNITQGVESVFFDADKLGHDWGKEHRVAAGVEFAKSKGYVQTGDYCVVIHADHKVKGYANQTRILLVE

CC(C)NCC(O)COc1ccc(COCCOC(C)C)cc1 (configuration not stated)
outcome [1]: inactive

CCOC(=O)N1CCC(=C2c3ccc(Cl)cc3CCc3cccnc32)CC1
outcome [1]: inactive

CNC[C@H](O)c1cccc(O)c1
outcome [1]: inactive

Cc1[nH]c(=O)c(C#N)cc1-c1ccncc1
outcome [1]: inactive

O=C1CCc2cc(OCCCCc3nnnn3C3CCCCC3)ccc2N1
outcome [1]: inactive

N[C@@H]1CONC1=O
outcome [1]: inactive

Cc1ccc(N(CC2=NCCN2)c2cccc(O)c2)cc1
outcome [1]: inactive

O=c1[nH]cnc2[nH]ncc12
outcome [2]: inactive | outcome [3]: inactive | outcome [1]: inactive | outcome [4]: inactive | outcome [5]: inactive | outcome [6]: inactive | outcome [7]: inactive | outcome [8]: inactive | Potency [9]: inactive

Cc1cn[nH]c1
outcome [1]: inactive

Clc1cccc(Cl)c1NC1=NCCN1
outcome [1]: inactive

NC[C@H](O)c1ccc(O)c(O)c1
outcome [1]: inactive

CN1CCN(CCCN2c3ccccc3Sc3ccc(C(F)(F)F)cc32)CC1
outcome [1]: inactive

NNCCc1ccccc1
outcome [1]: inactive

NCCc1ccc(O)c(O)c1
outcome [1]: inactive

CCOC(=O)C1=C[C@@]2(CC)CCCN3CCc4c(n1c1ccccc41)[C@H]32
outcome [1]: inactive

O=NN(CCCl)C(=O)NCCCl
outcome [1]: inactive

O=c1n(CCCN2CCN(c3cccc(Cl)c3)CC2)nc2ccccn12
outcome [1]: inactive

CCCC(CCC)C(=O)O
outcome [3]: inactive | outcome [1]: inactive | outcome [4]: inactive | outcome [6]: inactive | outcome [7]: inactive | outcome [8]: inactive | Potency [9]: inactive

OC(CN1CCC(Cc2ccc(F)cc2)CC1)c1ccc(Cl)cc1 (configuration not stated)
outcome [1]: inactive

NC(=O)c1cnccn1
outcome [2]: inactive | outcome [3]: inactive | outcome [1]: inactive | outcome [4]: inactive | outcome [5]: inactive | outcome [6]: inactive | outcome [7]: inactive | outcome [8]: inactive | Potency [9]: inactive

Cc1oncc1C(=O)Nc1ccc(C(F)(F)F)cc1
outcome [1]: inactive

Nc1nc2c(ncn2COCCO)c(=O)[nH]1
outcome [1]: inactive

Nc1nc2ccc(OC(F)(F)F)cc2s1
outcome [1]: inactive | outcome [10]: inactive

NS(=O)(=O)c1cc2c(cc1Cl)NC=NS2(=O)=O
outcome [2]: inactive | outcome [3]: inactive | outcome [1]: inactive | outcome [4]: inactive | outcome [6]: inactive | outcome [7]: inactive | outcome [8]: inactive | Potency [9]: inactive

CC(C)(Sc1ccc(CCN(CCCCC2CCCCC2)C(=O)NC2CCCCC2)cc1)C(=O)O
outcome [1]: inactive

C[C@]12CCC(=O)C=C1CC[C@@H]1[C@@H]2[C@@H](O)C[C@@]2(C)[C@H]1CC[C@]2(O)C(=O)CO
outcome [1]: inactive

Nc1ccc(S(=O)(=O)Nc2ccnn2-c2ccccc2)cc1
outcome [1]: inactive

Cn1cnc([N+](=O)[O-])c1Sc1ncnc2nc[nH]c12
outcome [2]: inactive | outcome [3]: inactive | outcome [1]: inactive | outcome [4]: inactive | outcome [5]: inactive | outcome [6]: inactive | outcome [7]: inactive | Potency [9]: 2510 nM (active)

C1COC(NC(C2CC2)C2CC2)=N1
outcome [1]: inactive

Cc1[nH]c(=O)c(C#N)cc1-c1ccc2nccn2c1
outcome [1]: inactive

NC(N)=NC(=O)c1nc(Cl)c(N)nc1N
outcome [2]: inactive | outcome [3]: inactive | outcome [1]: inactive | outcome [4]: inactive | outcome [5]: inactive | outcome [6]: inactive | outcome [7]: inactive | outcome [8]: inactive | Potency [9]: inactive

CC(=O)Oc1ccccc1C(=O)O
outcome [2]: inactive | outcome [3]: inactive | outcome [1]: inactive | outcome [4]: inactive | outcome [5]: inactive | outcome [6]: inactive | outcome [7]: inactive | outcome [8]: inactive | Potency [9]: inactive

CCCCNc1cc(C(=O)O)cc(S(N)(=O)=O)c1Oc1ccccc1
outcome [1]: inactive

N=c1nc(N2CCCCC2)cc(N)n1O
outcome [1]: inactive
